hcDAF-12 act: activators of H. contortus DAF-12 nuclear receptor. HEK293 hcDAF-12 lit1-tk-luc reporter, luminescence; 0% DMSO, 100% Δ7-dafachronic acid. hit rate 1.4% among 370,000. activation, % at 6.8 µM;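 active = activation above the mean of all tested compounds plus 3 SD, cut at about 5.5% in these data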
DAX1 inh-1: inhibits human nuclear receptor DAX1 | hit rate 0.99% among 340,000 | P51843 | inhibition, % at 6.75 µM | HEK293 Gal4-DAX1 luciferase reporter, luminescence;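 active = inhibition above the mean over all tested compounds plus 3 SD, cut at about 4.2% in these data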;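 also: inhibition shows as a rise in luminescence from relieved DAX1 repression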
Target sequence (P51843 207-470 limits assumed): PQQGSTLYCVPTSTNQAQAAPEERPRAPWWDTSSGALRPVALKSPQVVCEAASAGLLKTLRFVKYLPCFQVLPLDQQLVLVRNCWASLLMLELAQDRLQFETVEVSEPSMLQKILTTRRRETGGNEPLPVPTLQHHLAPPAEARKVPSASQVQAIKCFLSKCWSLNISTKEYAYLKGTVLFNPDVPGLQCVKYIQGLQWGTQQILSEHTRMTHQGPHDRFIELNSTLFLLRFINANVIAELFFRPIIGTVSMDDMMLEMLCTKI
ssDAF-12 act: activators of S. stercoralis DAF-12 nuclear receptor; HEK293 ssDAF-12/GRIP1 lit1-tk-luc reporter, luminescence; % of 3 µM dafachronic acid response; AID 652126; activation, % at 6.8 µM; hit rate 1% among 370,000;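 active = activation above the mean over all tested compounds plus 3 SD, cut at about 0.9% in these data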
DAX1 inh-2: DAX1 (NR0B1) inhibition, primary screen; HEK293T StAR-luciferase reporter, SF-1/DAX-1 repression relief; inhibition, % at 6.8 µM; hit rate 1.1% among 370,000; AID 652010;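 active = inhibition above the mean over all tested compounds plus 3 SD, cut at about 3.6% in these data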;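 also: higher inhibition means more luminescence from relief of DAX-1 repression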
hgDAF12 agonist: activates the H. glycines DAF-12 receptor ligand-binding domain | HEK293 GAL4-hgDAF12 UAS-luciferase reporter, agonist luminescence; normalized to butyrate control | activation, % at 6.8 µM | hit rate 1.8% among 370,000 | AID 687014;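 active = activation above a cutoff set at the mean of all screened compounds plus 3 SD, cut at about 10% in these data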
FXN GAA850 act: frataxin GAA850 promoter activation | AID 540364 | HEK293 lucGAA850 FXN promoter luciferase reporter, 24 h; percent of 10 µM SAHA response | hit rate 0.56% among 360,000 | activation, % at 6 µM;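 active = activation above the average of all compounds screened plus 3 SD, cutoff fixed separately per campaign, cut at about 7.5% in these data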
LXRb hcDAF ctr: activates human LXR-beta, counter-screen for hcDAF-12 agonists; shares compounds with hcDAF-12 act; HEK293 Gal4-LXR tk-luc reporter, luminescence, 24 h; normalized: DMSO 0%, positive control 100%; activation, % at 6.8 µM; 3,400 tested, under 10 active; AID 743027;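 active = mean percent activation of the reporter above a cutoff set as the average over tested compounds plus their standard deviation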
hcDAF12 conf: confirmation of H. contortus DAF-12 agonists. shares compounds with hcDAF-12 act. HEK293 hcDAF-12 lit1-tk-luc reporter, luminescence; % of Δ7-dafachronic acid response. activation, % at 6.8 µM. hit rate 61% among 3,400. AID 743032;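 active = mean activation across triplicate tests above the threshold derived from the earlier primary screen, cut at about 5.5% in these data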
hgDAF12 conf: confirmation of H. glycines DAF-12 agonists; HEK293 GAL4-hgDAF12 luciferase reporter, agonist mode; percent of butyrate response; shares compounds with hgDAF12 agonist; hit rate 80% among 3,300; activation, % at 6.8 µM;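 active = mean activation over triplicate wells above the hit cutoff derived from the earlier primary screen, cut at about 11% in these data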
LXR ag 2: activates human LXR-beta, counter-screen for DAF-12 agonists. 3,300 tested, under 10 active. AID 743051. activation, % at 6.8 µM. HEK293 Gal4-LXR luciferase reporter, 24 h. shares compounds with hgDAF12 agonist;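 active = mean activation of the triplicate above a set limit carried over from the primary screen, none filed active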
A number is an active result; i = inactive; nt = no result given. Most compounds without a hit are left out; they make up all but 4.5% or so of the library.

SMILES	hcDAF-12 act	DAX1 inh-1	ssDAF-12 act	DAX1 inh-2	hgDAF12 agonist	FXN GAA850 act	LXRb hcDAF ctr	hcDAF12 conf	hgDAF12 conf	LXR ag 2
O=C(O)c1ccc(N/N=C/c2cc(Br)cs2)cc1	12.1	i	1.0	i	i	i	i	9.0	nt	nt
COCc1[nH]nc2c1C(c1ccc(C)cc1)N(Cc1ccccc1)C2=O (configuration not stated)	i	nt	i	i	i	nt	nt	nt	nt	nt
O=C(Nc1ccccc1)Nc1cccc2cccnc12	9.0	i	1.8	i	15	i	i	8.6	17	i
O/N=C/c1ccc(OCc2ccccc2F)c(Cl)c1	6.7	i	i	i	19.0	i	i	i	17.1	i
O=C1CCC2(CCC(c3ccccc3)CC2)N1CCCO (configuration not stated)	i	nt	i	i	i	nt	nt	nt	nt	nt
c1ccc(NC2=Nc3ccccc3CS2)cc1	7.2	i	i	i	13.2	i	i	7.5	nt	nt
Cc1cc(Cl)c2oc(C(=O)N3CCOCC3)c(C)c2c1	i	i	i	i	i	i	nt	nt	nt	nt
CC(=O)NNC(=O)c1cc2c3ccccc3n(C)c2s1	i	i	i	i	i	i	nt	nt	nt	nt
O=C1[C@@H](CCc2ccccc2)[C@@H]2c3ccccc3C=NN2[C@@H]2c3ccccc3C=NN12	i	nt	i	i	i	nt	nt	nt	nt	nt
NS(=O)(=O)c1ccc(CNC(=O)c2ccc3ccccc3n2)cc1	i	i	i	i	i	i	nt	nt	nt	nt
O=C(Nc1nc2ccccc2[nH]1)c1ccccc1	13.1	i	1.4	i	13.6	i	i	13.6	14.1	i
COc1ccccc1NCc1nc2ccccc2n1C	11	nt	1.3	nt	16	nt	i	8.7	18	i
COc1ccc(S[C@]2(C(=O)N3CCCC3)CC(=O)N(c3ccsc3)[C@@H]2c2ccc(OC)cc2)cc1	i	nt	i	i	i	nt	nt	nt	nt	nt
Cc1ccc(NC(=O)c2cccc3cccnc23)cc1	8.8	i	2.7	i	17	i	i	10	19	i
Fc1ccccc1N1CCN(c2cnc3ccccc3n2)CC1	6.6	i	i	i	19	i	i	i	17	i
C=CCN1[C@@H](C)COc2cc(N3CCCC3)ccc2S1(=O)=O	i	nt	i	i	i	nt	nt	nt	nt	nt
Clc1ccc(/C=N/Nc2ncnc3ccccc23)cc1Cl	10	12	1.1	i	16	i	i	7.0	20	i
COc1ccc2nc(NC(=O)c3ccccc3F)sc2c1	6.9	i	i	i	16	i	i	6.2	21	i
COc1ccccc1N1CN(S(=O)(=O)c2ccc(C)cc2)c2nc3ccccc3nc21	9.1	i	0.9	i	12.8	i	i	i	nt	nt
Cc1[nH]c2ccccc2c1CC(=O)Nc1ccc(Nc2cccnc2)c(-c2ccc(OC(F)(F)F)cc2)c1	i	nt	i	i	i	nt	nt	nt	nt	nt
CC(NC(=O)CN1C(=O)NC2(CCCCCCC2)C1=O)c1ccccc1 (configuration not stated)	i	i	i	i	i	i	nt	nt	nt	nt
c1ccc([C@H]2CN3C(=N2)Sc2ccccc23)cc1	13.4	i	2.5	i	16.1	i	i	14.6	24.2	i
Cc1ccc2nc(-c3ccco3)c(Cc3ccccc3C(F)(F)F)n2c1	i	nt	i	i	i	nt	nt	nt	nt	nt
Cc1nc2c(ccc3nc(NC(=O)c4ccc5c(c4)OCCO5)sc32)s1	i	i	i	i	i	i	nt	nt	nt	nt
C[C@H]1COc2cccc(F)c2S(=O)(=O)N1C	i	nt	i	i	i	nt	nt	nt	nt	nt
SMILES	hcDAF-12 act	DAX1 inh-1	ssDAF-12 act	DAX1 inh-2	hgDAF12 agonist	FXN GAA850 act	LXRb hcDAF ctr	hcDAF12 conf	hgDAF12 conf	LXR ag 2
O=C(O)/C=C\C(=O)Nc1ccccc1C#Cc1ccc(Br)cc1	16.4	i	2.1	3.8	21.6	i	i	i	16.0	i
COc1ccc(CNc2nc3ccccc3n2C(C)C)c(O)c1	i	i	i	i	i	i	nt	nt	nt	nt
CC1=CN2C(=N)/C(=C/c3ccc(C)o3)C(=O)N=C2S1	14.9	i	i	4.0	20.1	i	i	i	11.6	i
C[C@@H]1ON(C)[C@H]2C[C@H]3c4cc(-c5ccc6c(c5)OCO6)ccc4CCN3C[C@@H]12	i	nt	i	i	i	nt	nt	nt	nt	nt
CCC(=O)c1ccc(OCC(=O)Nc2ccc3c(c2)OCCO3)cc1	i	i	i	i	i	i	nt	nt	nt	nt
C=CCN1C(=O)[C@H](CC(=O)NCC23CC4CC(CC(C4)C2)C3)[C@@]2(C(=O)OCC)CCCC=C12	i	nt	i	i	i	nt	nt	nt	nt	nt
O=C(/C=C/c1ccc(O)cc1)c1ccccc1	i	i	i	i	i	i	nt	nt	nt	nt
Cc1cc(C)c2c(N)c(C(=O)Nc3ccc(C)c(C)c3)sc2n1	8.3	8.0	1.6	i	i	i	i	9.5	nt	nt
Cc1cn(C2CCCO2)c(=O)nc1N (configuration not stated)	i	i	i	i	i	i	nt	nt	nt	nt
COc1ccccc1C(=O)NCCC(=O)NC1CCCCC1C (configuration not stated)	i	i	i	i	i	i	nt	nt	nt	nt
O=C(Nc1nc2ccccc2[nH]1)c1cccc(Cl)c1	8.2	i	i	i	15.7	i	i	5.8	17.5	i
CCCc1nc2c(C)cc(Br)cn2c1Cc1ccc(C)cc1	7.4	nt	i	i	i	nt	i	10.4	nt	nt
CN(C)c1ccc(-c2nc3ccccn3c2/N=C/c2ccc(Br)cc2)cc1	7.5	i	1.4	i	16.4	i	i	i	i	i
Cc1sc2ncnc(N[C@@H](Cc3c[nH]c4ccccc34)C(=O)O)c2c1C	7.0	i	i	i	i	i	i	5.7	nt	nt
C/C(=N\NC(=O)c1c[nH]c2ccccc12)c1ccc(C)s1	i	i	i	i	i	i	nt	nt	nt	nt
CCOC(=O)[C@]12CCCC=C1N(Cc1ccc(OC)cc1)C(=O)[C@@H]2CC(=O)NCCCCc1ccccc1	i	nt	i	i	i	nt	nt	nt	nt	nt
O=C(Nc1nc2ccc(F)cc2s1)c1cccs1	19	i	2.7	i	18	i	i	8.1	19	i
O=C(Cc1ccccc1)c1ccc(O)cc1O	i	i	i	i	i	i	nt	nt	nt	nt
COc1ccc(C(=O)N=c2nc3ccccn3s2)cc1	14	i	1.3	i	17	i	i	6.0	11	i
Cc1ccc2nc(NC(=O)c3ccccc3F)sc2c1	13	i	1.6	i	19	i	i	15	20	i
COc1ccc(C(=O)Cn2c(=N)n(C)c3ccccc32)cc1	14	4.5	1.7	i	18	i	i	9.1	19	i
CC(C)c1ccc(NC(=O)COc2ccc(F)cc2C(=O)c2cnn(-c3ccccc3)c2)cc1	12.2	i	2.2	4.1	18.0	i	i	13.7	17.4	i

Assay outcomes: PubChem, The Scripps Research Institute Molecular Screening Center
